Assay outcomes deposited in PubChem by National Center for Advancing Translational Sciences (NCATS).
Sfp inh: Sfp phosphopantetheinyl transferase inhibition; Potency, µM, for the others: largest response in the series, negative = inhibition, most hits filed as inhibitors; Biochemical Sfp PPTase activity, qHTS; actives 3.5% (n = 310,000);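 further: the enzyme is Sfp with the accession as filed and its product quenches rhodamine fluorescence; 0% = enzyme reaction without inhibitor and -100% = no enzyme wells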
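With Hepes-Na pH 7.6 buffer containing 10 mM MgCl2, Sfp (15 nM) modified BHQ-2-YbbR (12.5 uM) using rhodamine-CoA (5 uM). Two reads 30 minutes apart at 525/598 nm yielded each well's rate.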
JMJD2A Tudor: inhibitors of human JMJD2A Tudor domain; actives 4.4% (n = 390,000); AID 504339; Potency, µM (titrated, usually from 114 µM), without a hit: top-dose activity change, negative = inhibition, usual class: inhibitors; O75164; AlphaScreen JMJD2A-Tudor / H3K4me3 peptide binding; further: on the % scale 0 is the no-effect control and ±100 the full control effect; nearly all actives have a fitted effect of over 50% in size
HP1b binding inh: HP1-beta chromodomain-methylated histone interaction inhibition; P83916; AlphaScreen HP1-beta / biotin-H3K9me3 peptide binding; Potency, µM (doses to about 114 µM), for inactives: top-dose activity change, negative = inhibition, actives largely listed as inhibitors; AID 540317; actives 0.56% (n = 390,000); further: nearly all actives have a fitted effect of over 70% in size
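AlphaScreen: HP1-beta (50 nM) preformed 30 min with biotin-H3(1-18)K9me3 peptide (50 nM) in PBS pH 7.4, 0.01% Tween-20. Compound added for 30 min at RT, then streptavidin donor/nickel chelate acceptor beads (10 ug/mL) for 30 min.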
PLK1 PBD inh: PLK1 (human) polo-box domain binding inhibition. P53350. Plk1 PBD binding of FITC phosphopeptide, fluorescence polarization. Potency, µM, inactives show max response, negative = inhibition, actives largely listed as inhibitors. actives 2.8% (n = 360,000). AID 720504; further: series mostly up to about 57 µM; on the % scale 0 is the no-effect control and ±100 the full control effect; nearly all actives have a fitted effect of over 65% in size
Target sequence (P53350 whole entry, looked up, the tested form may be a part): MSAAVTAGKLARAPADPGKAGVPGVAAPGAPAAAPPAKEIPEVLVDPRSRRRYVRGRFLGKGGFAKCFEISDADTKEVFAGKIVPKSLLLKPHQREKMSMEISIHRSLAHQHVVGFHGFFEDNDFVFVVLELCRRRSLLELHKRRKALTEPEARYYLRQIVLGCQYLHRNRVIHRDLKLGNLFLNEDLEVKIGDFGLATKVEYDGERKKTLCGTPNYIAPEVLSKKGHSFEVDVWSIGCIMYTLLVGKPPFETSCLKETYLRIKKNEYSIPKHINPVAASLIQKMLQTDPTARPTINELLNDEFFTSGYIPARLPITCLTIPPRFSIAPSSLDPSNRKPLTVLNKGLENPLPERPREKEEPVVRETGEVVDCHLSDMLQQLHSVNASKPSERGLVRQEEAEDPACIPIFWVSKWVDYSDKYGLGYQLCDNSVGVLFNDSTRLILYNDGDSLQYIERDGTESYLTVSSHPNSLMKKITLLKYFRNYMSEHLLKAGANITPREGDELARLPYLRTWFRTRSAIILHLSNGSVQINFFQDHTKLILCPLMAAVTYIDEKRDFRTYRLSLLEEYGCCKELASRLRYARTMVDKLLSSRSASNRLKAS
BAZ2B inh: inhibitors of human BAZ2B bromodomain | Q9UIF8 | AlphaScreen BAZ2B-H3K14Ac peptide displacement | Potency, µM (doses to about 114 µM), without a hit: at the highest dose activity change, negative = inhibition, most hits filed as inhibitors | actives 4.4% (n = 360,000) | AID 504333; further: on the % scale 0 is the no-effect control and ±100 the full control effect; nearly all actives have a fitted effect of over 60% in size
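Multi-concentration screen (max 110 uM) measuring displacement of acetylated histone H3 peptide from BAZ2B by AlphaScreen, using 50 nM protein, 50 nM peptide and 10 ug/mL streptavidin donor plus Ni-chelate acceptor beads.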
G9a block: G9a (human) methyltransferase inhibition; Q96KQ7; G9a H3K9 monomethylation, AlphaScreen, 2 h; Potency, µM (titrated, usually from 102 µM), inactives show top-dose activity, negative = inhibition, most hits filed as inhibitors; actives 8.8% (n = 350,000); AID 504332; further: on the % scale 0 is the no-effect control and ±100 the full control effect; nearly all actives have a fitted effect of over 75% in size
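Compounds were preincubated with 20 nM G9a for 15 min, after which biotinylated H3K9 peptide (500 nM) and SAM (20 uM) started a 2 h room-temperature reaction. Monomethylated product was quantified by antibody-based AlphaScreen chemiluminescence.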
Active calls of the source: *; ? = inconclusive; . = no result given; [ ] = another dose, or the depositor's remark. In the library only some 12% were active in any assay of this set; here they are far more common. The call rests on the fitted dose curve; in most records, active means well fitted curve in the direction sought with a large enough effect; inconclusive means small, poorly fitted or top-dose-only effect, or another doubt; inactive means no such curve, though single readings can be large; an effect the other way counts as inactive or inconclusive. Potency means the concentration at half of the fitted maximal effect.

SMILES	Sfp inh	JMJD2A Tudor	HP1b binding inh	PLK1 PBD inh	BAZ2B inh	G9a block
CCOC(=O)CSc1cn2c(n1)CCC2	40µM*	-24%	13%	-15%	6%	10µM*
CCOC(=O)C(=O)Nc1ccccc1C(=O)NCc1ccccc1	16%	-7%	26%	4%	-16%	34%
CCOc1ccc(C(=O)Nc2cc(-c3nc4ccccc4[nH]3)ccc2C)cc1[N+](=O)[O-]	13%	-25%	13%	4%	-1%	17%[59 µM]
O=S(=O)(Nc1ccc(N2CCCCC2)cc1)c1cccc2cccnc12	-1%	-36%	?	-7%	?	16µM*
CCCc1cc(=O)[nH]c(SCC(=O)Nc2sc3c(c2C#N)CCC(C)C3)n1 (stereo not given)	-15%	?	-14%	?	-26%	50µM*
CN(C)CCN(C(=O)c1ccc(S(=O)(=O)N(C)CC2CCCO2)cc1)c1nc2cc3c(cc2s1)OCO3 (stereo not given)	-3%	?	-12%	-6%	-38%	?
Cc1cc(C)cc(C(O)c2ncc(-c3cccc(F)c3)[nH]2)c1 (stereo not given)	.	.	.	-5%	.	.
N/C(=N\OS(=O)(=O)c1ccc(Cl)cc1)c1ccncc1	10%	-15%	-17%	-14%	7%	2.5µM*
Cc1cnc(CNc2cc(-c3ccoc3)ncn2)cn1	28µM*	.	.	.	.	.
CCOC(=O)/C(=N\Nc1ccccc1Cl)N(C)C1CCCCC1	-12%	-30%	13%	?	-30%	10µM*
CN1CCN(C2=Nc3cc(F)ccc3Cc3ccccc32)CC1	-6%	.	.	.	-17%	-6%[12.7 µM]
O=c1c(-c2ccccc2)nc2cnc(N3CCOCC3)nc2n1CCc1ccccc1	3%	.	.	.	.	22%[0.501 µM]
CN(C)c1ccc(NC(=O)C[n+]2ccccc2)cc1	6%	?	-5%	-8%	-26%	50µM*
O=C(C(Cc1ccccc1)n1cccc1)N1CCN(Cc2ccccc2)CC1 (stereo not given)	3%	?	1%	-3%	50µM*	32µM*
C=C(C)C(=O)Nc1ccc(OC(F)(F)C(F)F)c(NC(=O)C(=C)C)c1	2%	79µM*	56µM*	?	45µM*	.
CC[C@H](C)[C@H](NC(=O)[C@@H]1CCCN1C(=O)[C@H](Cc1cnc[nH]1)NC(=O)[C@@H](NC(=O)[C@H](Cc1ccc(O)cc1)NC(=O)[C@@H](NC(=O)[C@H](CCCN=C(N)N)NC(=O)CNC)C(C)C)[C@@H](C)CC)C(=O)O	24%	.	.	.	.	.
Cc1ccc(NC(=O)c2cc(C)nc3ccccc23)cc1	3%	-7%	14%	-1%	-16%	-5%
CCOC(=O)c1ccc(-n2c(-c3ccco3)nc3ccccc3c2=O)cc1	4%	-23%	25%	-4%	-28%	-5%
Nn1cnn(Cc2ccccc2)c1=S	?	-10%	-25%	24µM*	12%	?
C(=N\Nc1nn[nH]n1)/c1ccccc1	45µM*	89µM*	27%	-7%	?	35µM*
Cc1cc(C)c(NC(=O)Cn2nc(-c3ccncc3)ccc2=O)c(C)c1	.	-7%	24%[57 µM]	.	1%	3%[59 µM]
Cc1ccc(-c2cc3ncc(C#N)c(N)n3n2)cc1	-14%	3%	23%	-14%	-7%	43%
Nc1nc(-c2ccccc2)cs1	-3%	-26%	?	?	-3%	?
Cc1cccnc1NC(=S)NC(=O)/C=C/c1ccco1	-10%	-10%	29%	-27%	-21%	32µM*
Cc1cc(C)c2ccc(NN)nc2c1O	50µM*	-16%	42%	-4%	7%	32µM*
SMILES	Sfp inh	JMJD2A Tudor	HP1b binding inh	PLK1 PBD inh	BAZ2B inh	G9a block
Cc1[nH]n(-c2ccccc2)c(=O)c1C(c1ccc(O)c([N+](=O)[O-])c1)c1c(C)[nH]n(-c2ccccc2)c1=O	.	?	-51%	24µM*	.	.
COc1ccc(-c2n[nH]c(=S)n2-c2ccccc2C)cc1	?	?	-18%	?	3%	4.5µM*
Cc1ccc(-c2ccnc3nc(-n4cccc4)nn23)o1	-2%	-30%[11.4 µM]	?	4.7µM*	-21%	-11%
CCOC(=O)/C(C#N)=C1\CC2CCC1(C)C2(C)C (stereo not given)	40µM*	-5%	?	6µM*	0%	3.2µM*
O=[N+]([O-])c1ccccc1/C=N\N1CCN(Cc2ccccc2Cl)CC1	-18%	35µM*	?	-3%	28µM*	.
COc1ccc(C(=O)CC(=O)c2ccccc2)cc1	.	158%	269%	-7%	.	.
CCCn1c(SCC(=O)N2CC(=O)Nc3ccccc32)nc2ccccc21	?	-20%	9%	?	8%	32µM*
O=C(N/C(=C/c1ccccc1)C(=O)N1CCCCC1)c1ccccc1	-3%	-4%	13%	-6%	-22%	30%
O=[N+]([O-])c1ccc(S(=O)(=O)N2CCSC2c2ccco2)cc1 (stereo not given)	40µM*	?	-22%	12µM*	?	8.9µM*
CC(C)n1cc(CN2CCC(Oc3ccc(C(=O)N4CCCC4)cc3)CC2)cn1	19%	-2%	23%	-2%	-7%	13%
NC(=O)c1sc2nccc(Nc3ccccc3)c2c1N	40µM*	?	-14%	?	-7%	?
CC(=O)c1ccc(N2CCN(c3ncnc4c3c(-c3ccccc3)cn4-c3ccc(Cl)cc3)CC2)cc1	.	-21%	-9%	.	?	-1%[59 µM]
O=C(N/N=C/c1cc(Br)ccc1O)C(c1ccncc1)N1CCOCC1 (stereo not given)	2%	79µM*	16%	-8%	50µM*	14%
CC(=O)N1CCC(=NNc2nc3ccccc3[nH]2)CC1	-60%	25µM*	?	-14%	28µM*	45µM*
O=C(Nc1nnc(C2CC2)s1)C1CC(=O)N(c2ccc3c(c2)OCCO3)C1 (stereo not given)	18%	45µM*	-27%	-16%	50µM*	-14%[59 µM]
Cc1cc(C)nc(SCc2ccc(F)cc2)n1	15%	22%	61%	-15%	-8%	.
COc1ccc(-c2nc(C#N)c(NCCc3ccccc3)o2)cc1	-2%	-8%	23%	2%	1%	-11%[59 µM]
Nc1nnc(SCCCC(=O)c2ccccc2)s1	13%	-5%	34%	-21%	-5%	16%
O=C1c2ccccc2C(O)(c2ncc[nH]2)N1C1CCCCC1 (stereo not given)	-17%	?	17%	-4%	-7%	20µM*
